Laboratory results: the supplement of paper PMC10849652
The full data set covers some 7,900 targets. This sample favours those with a hit. About 0.6% of all pairs of compound and target were hits.

Columns and labels:
Assay in all cases: log2 fold change, soluble protein after heating vs DMSO (PISA); higher = thermal stabilisation; K562 cells, 10 uM, 30 min; active = over 0.2 and 3.5 SD of the protein, either way, in both replicates (recomputed)
[1] = compound: CS(=O)(=O)c1ccc(-c2cnc(N)c(C(=O)Nc3ccccc3)n2)cc1
How it was run: (§1)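 For each measurement, 10 μM compound was applied for 30 min to K562 cells at 2×10^6 cells/mL. Aliquots were heated for 3 min across 48°C-58°C, pooled, and extracted in PBS with 0.5% NP-40 at 4°C; the supernatant after 21,000xg for 90 min was soluble protein. This was quantified by TMTpro 16plex LC-MS/MS with channel sums equalised, and thermal stability was reported relative to control samples from duplicates, on a log2 fold-change scale.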

[2] = compound: C[C@@H](Oc1cc(-c2cnn(C3CCNCC3)c2)cnc1N)c1c(Cl)ccc(F)c1Cl [crizotinib]
How it was run: as §1

[3] = compound: C[C@@H]1COCCN1C2=NC(=NC(=C2)C3(CC3)S(=O)(=O)C)C4=C5C=CNC5=CC=C4
How it was run: as §1

[4] = compound: C[C@H](C1=CC=C(C=C1)C(=O)NC2=C3C=CNC3=NC=C2)N
How it was run: as §1

[5] = compound: C[C@H](Nc1ncnc2nc[nH]c12)c1cc2cccc(Cl)c2c(=O)n1-c1ccccc1 [duvelisib]
How it was run: as §1

[6] = compound: Cc1cc(Nc2cc(CN3CCOCC3)c3nc(C)c(Cc4ccc(Cl)cc4F)n3n2)n[nH]1 [gandotinib]
How it was run: as §1

[7] = compound: Cc1cc(Nc2cc(N3CCN(C)CC3)nc(Sc3ccc(NC(=O)C4CC4)cc3)n2)n[nH]1 [tozasertib]
How it was run: as §1

[8] = compound: Cc1cc(SCc2sc(-c3ccc(C(F)(F)F)cc3)nc2C)ccc1OCC(=O)O
How it was run: as §1

[9] = compound: Cc1ccc(-n2nc(C(C)(C)C)cc2NC(=O)Nc2ccc(OCCN3CCOCC3)c3ccccc23)cc1 [doramapimod]
How it was run: as §1

[10] = compound: Cc1ccc(C(=O)N(CCCN)[C@@H](c2nc3cc(Cl)ccc3c(=O)n2Cc2ccccc2)C(C)C)cc1 [ispinesib]
How it was run: as §1

[11] = compound: Cc1ccc(NC(=O)c2ccc(CN3CC[C@H](N(C)C)C3)c(C(F)(F)F)c2)cc1Nc1nccc(-c2cncnc2)n1 [bafetinib]
How it was run: as §1

[12] = compound: Cc1cccc(CC(=O)N2CCc3c2ccc(-c2cn(C)c4ncnc(N)c24)c3F)n1
How it was run: as §1

[13] = compound: Cc1cn(-c2cc(NC(=O)c3ccc(C)c(Nc4nccc(-c5cccnc5)n4)c3)cc(C(F)(F)F)c2)cn1 [nilotinib]
How it was run: as §1

[14] = compound: Cc1nc(Nc2n[nH]c3c2CN(C(=O)N[C@H](CN(C)C)c2ccccc2)C3(C)C)c2sccc2n1
How it was run: as §1

[15] = compound: Cc1nc(Nc2ncc(C(=O)Nc3c(C)cccc3Cl)s2)cc(N2CCN(CCO)CC2)n1 [dasatinib]
How it was run: as §1

[16] = compound: Cc1ncc(-c2ccnc(Nc3ccc(S(C)(=O)=O)cc3)n2)n1C(C)C
How it was run: as §1

[17] = compound: Cn1cc(-c2ccc3c(c2)CCN3C(=O)Cc2cccc(C(F)(F)F)c2)c2c(N)ncnc21
How it was run: as §1

[18] = compound: Cn1cc(-c2ccc3nnc(C(F)(F)c4ccc5ncccc5c4)n3n2)cn1
How it was run: as §1

[19] = compound: Cn1cncc1[C@@](N)(c1ccc(Cl)cc1)c1ccc2c(c1)c(-c1cccc(Cl)c1)cc(=O)n2C [tipifarnib]
How it was run: as §1

[20] = compound: FC(F)(F)c1ccc(/C=C/c2nc(COc3ccc(CCCCn4ccnn4)cc3)co2)cc1 [mubritinib]
How it was run: as §1

Measured: log2 fold change

PRMT3 (UniProt O60678)
Chain of UniProt O60678 (O60678 whole entry, looked up): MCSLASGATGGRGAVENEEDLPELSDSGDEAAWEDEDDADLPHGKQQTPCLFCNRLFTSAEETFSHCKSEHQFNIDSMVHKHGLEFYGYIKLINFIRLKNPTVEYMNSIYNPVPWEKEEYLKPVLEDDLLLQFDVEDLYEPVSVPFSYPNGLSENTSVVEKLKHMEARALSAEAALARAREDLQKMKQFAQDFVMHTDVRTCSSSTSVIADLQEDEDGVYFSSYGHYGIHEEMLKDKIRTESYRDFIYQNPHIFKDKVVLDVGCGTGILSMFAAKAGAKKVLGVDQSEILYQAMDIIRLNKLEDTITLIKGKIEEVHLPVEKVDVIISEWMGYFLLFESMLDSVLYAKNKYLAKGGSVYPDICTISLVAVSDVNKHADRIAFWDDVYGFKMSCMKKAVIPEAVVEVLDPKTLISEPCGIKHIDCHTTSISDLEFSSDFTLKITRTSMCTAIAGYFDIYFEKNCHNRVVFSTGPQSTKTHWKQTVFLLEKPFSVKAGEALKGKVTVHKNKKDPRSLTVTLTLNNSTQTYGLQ
inactive: [1] -0.067 | [2] -0.137 | [3] -0.002 | [4] -0.058 | [5] -0.028 | [6] -0.156 | [7] 0.002 | [8] 0.111 | [9] -0.037 | [10] -0.02 | [11] 0.048 | [12] 0.034 | [13] -0.155 | [14] 0.011 | [15] -0.153 | [16] -0.02 | [17] -0.044 | [18] -0.004 | [19] -0.126 | [20] 0.081

PDS5B (UniProt Q9NTI5)
inactive: [1] 0.03 | [2] -0.229 | [3] 0.222 | [4] 0.041 | [5] 0.004 | [6] -0.149 | [8] 0.208 | [9] -0.074 | [10] -0.225 | [11] 0.041 | [12] -0.139 | [13] -0.314 | [14] 0.04 | [15] -0.244 | [16] -0.031 | [17] 0.038 | [18] 0.147 | [19] 0.054 | [20] 0.127
active: [7] -0.604

PBX2 (UniProt P40425)
Chain of UniProt P40425 (P40425 whole entry, looked up): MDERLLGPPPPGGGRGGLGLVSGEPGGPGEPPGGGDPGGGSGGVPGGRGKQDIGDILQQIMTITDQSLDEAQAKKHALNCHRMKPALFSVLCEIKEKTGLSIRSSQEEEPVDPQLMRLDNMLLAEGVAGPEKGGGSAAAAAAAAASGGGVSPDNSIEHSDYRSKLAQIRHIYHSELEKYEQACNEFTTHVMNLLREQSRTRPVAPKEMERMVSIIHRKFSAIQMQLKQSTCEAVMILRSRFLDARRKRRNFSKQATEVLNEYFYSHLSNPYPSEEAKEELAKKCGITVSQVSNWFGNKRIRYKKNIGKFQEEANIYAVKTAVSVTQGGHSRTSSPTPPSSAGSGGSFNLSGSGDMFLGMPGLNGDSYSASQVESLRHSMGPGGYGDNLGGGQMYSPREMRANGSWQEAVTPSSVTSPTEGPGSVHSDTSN
active: [6] -0.632
inactive: [1] -0.001 | [2] -0.14 | [3] 0.026 | [4] -0.051 | [5] 0.018 | [7] 0.062 | [8] 0.095 | [9] 0.119 | [10] -0.102 | [11] 0.019 | [12] 0.042 | [13] -0.057 | [14] -0.071 | [15] -0.202 | [16] -0.034 | [17] 0.013 | [18] -0.091 | [19] -0.116 | [20] 0.027

PPP2R5A (UniProt Q15172)
Chain of UniProt Q15172 (Q15172 whole entry, looked up): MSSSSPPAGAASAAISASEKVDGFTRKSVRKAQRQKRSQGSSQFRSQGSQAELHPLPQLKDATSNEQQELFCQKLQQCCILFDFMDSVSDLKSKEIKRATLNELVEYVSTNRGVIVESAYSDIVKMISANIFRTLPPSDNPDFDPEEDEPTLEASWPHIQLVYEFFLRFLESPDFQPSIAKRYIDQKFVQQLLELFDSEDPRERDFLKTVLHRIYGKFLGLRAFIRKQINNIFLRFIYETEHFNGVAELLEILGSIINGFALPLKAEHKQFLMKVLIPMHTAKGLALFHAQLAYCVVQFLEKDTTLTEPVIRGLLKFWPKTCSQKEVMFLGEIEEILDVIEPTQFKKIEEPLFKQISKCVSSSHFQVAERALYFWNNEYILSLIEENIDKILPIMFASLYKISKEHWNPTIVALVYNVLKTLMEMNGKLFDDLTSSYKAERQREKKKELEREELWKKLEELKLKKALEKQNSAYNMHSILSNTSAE
inactive: [1] -0.018 | [2] -0.154 | [3] 0.014 | [4] 0.022 | [5] 0.033 | [6] -0.21 | [7] -0.049 | [8] 0.072 | [9] -0.019 | [10] -0.056 | [11] -0.008 | [12] 0.027 | [13] -0.075 | [14] -0.039 | [15] -0.205 | [16] 0.006 | [17] 0.032 | [18] 0.006 | [19] -0.179 | [20] 0.012

PJA2 (UniProt O43164)
inactive: [1] 0.032 | [2] -0.042 | [3] -0.126 | [4] 0.091 | [5] -0.021 | [6] 0.097 | [7] -0.018 | [8] -0.118 | [9] 0.033 | [10] -0.098 | [11] -0.121 | [12] -0.072 | [13] 0.023 | [14] -0.021 | [15] 0.036 | [16] -0.04 | [17] -0.06 | [18] 0.008 | [19] 0.071 | [20] 0.018

PHKA2 (UniProt P46019)
inactive: [1] -0.247 | [2] -0.076 | [3] 0.051 | [4] -0.108 | [5] 0.022 | [6] -0.083 | [7] -0.052 | [8] 0.071 | [9] 0.053 | [10] -0.013 | [11] -0.107 | [12] -0.037 | [13] -0.239 | [14] 0.119 | [15] -0.07 | [16] -0.157 | [17] 0.033 | [18] -0.051 | [19] -0.055 | [20] 0.082

PTP4A1 (UniProt Q93096)
Chain of UniProt Q93096 (Q93096 whole entry, looked up): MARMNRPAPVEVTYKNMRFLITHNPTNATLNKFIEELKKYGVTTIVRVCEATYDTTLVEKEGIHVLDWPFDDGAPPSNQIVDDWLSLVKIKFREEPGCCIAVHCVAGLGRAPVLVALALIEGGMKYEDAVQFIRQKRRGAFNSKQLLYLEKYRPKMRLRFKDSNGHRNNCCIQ
inactive: [1] 0.04 | [2] 0.036 | [3] -0.006 | [4] -0.094 | [5] -0.013 | [6] -0.116 | [7] 0.018 | [8] -0.039 | [9] -0.037 | [10] 0.039 | [11] -0.023 | [12] 0.013 | [13] 0.039 | [14] -0.049 | [15] 0.108 | [17] 0.181 | [18] 0.093 | [19] -0.005 | [20] 0.074
active: [16] -0.299

PSMB6 (UniProt P28072)
Chain of UniProt P28072 (P28072 whole entry, looked up): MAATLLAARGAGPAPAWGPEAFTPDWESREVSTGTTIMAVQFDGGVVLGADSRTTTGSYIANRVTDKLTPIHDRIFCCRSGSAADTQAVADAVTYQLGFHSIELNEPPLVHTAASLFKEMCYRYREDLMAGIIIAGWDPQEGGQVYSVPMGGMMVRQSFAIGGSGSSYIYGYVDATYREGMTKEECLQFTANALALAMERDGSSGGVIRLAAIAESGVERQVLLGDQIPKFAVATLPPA
active: [6] 0.444
inactive: [1] 0.01 | [2] 0.096 | [3] 0.003 | [4] 0.059 | [5] -0.049 | [7] 0.011 | [8] -0.029 | [9] 0.049 | [10] -0.037 | [11] 0.06 | [12] -0.053 | [13] 0.028 | [14] 0.049 | [15] 0.098 | [16] -0.011 | [17] -0.068 | [18] -0.027 | [19] 0.125 | [20] -0.014

PSMB4 (UniProt P28070)
Chain of UniProt P28070 (P28070 whole entry, looked up): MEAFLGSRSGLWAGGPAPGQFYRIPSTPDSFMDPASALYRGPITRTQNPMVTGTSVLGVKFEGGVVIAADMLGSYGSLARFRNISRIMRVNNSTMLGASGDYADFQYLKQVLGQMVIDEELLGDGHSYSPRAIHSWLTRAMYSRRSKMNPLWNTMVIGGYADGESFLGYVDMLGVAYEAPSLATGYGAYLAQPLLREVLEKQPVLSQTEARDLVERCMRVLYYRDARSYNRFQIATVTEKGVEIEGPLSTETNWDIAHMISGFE
inactive: [1] 0.014 | [2] 0.03 | [3] -0.09 | [4] 0.064 | [5] -0.04 | [6] 0.08 | [7] -0.002 | [8] -0.018 | [9] 0.021 | [10] 0.015 | [11] 0.051 | [12] -0.052 | [13] 0 | [14] 0.063 | [15] 0.076 | [16] -0.015 | [17] -0.03 | [18] 0.014 | [19] 0.047 | [20] 0.009

PEA15 isoform 2 (UniProt Q15121)
Chain of UniProt Q15121 (Q15121 whole entry, looked up): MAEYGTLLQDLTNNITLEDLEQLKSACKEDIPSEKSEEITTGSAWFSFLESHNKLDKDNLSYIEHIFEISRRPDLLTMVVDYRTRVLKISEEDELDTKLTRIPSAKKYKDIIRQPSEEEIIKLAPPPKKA
active: [14] -0.4
inactive: [1] 0.012 | [2] 0.136 | [3] 0.141 | [4] -0.048 | [5] 0.074 | [6] -0.073 | [7] 0.103 | [8] 0.048 | [9] 0.003 | [10] 0.034 | [11] -0.077 | [12] -0.008 | [13] 0 | [15] -0.026 | [16] -0.004 | [17] 0.036 | [18] 0.021 | [19] 0.04 | [20] 0.054

PI4K2A (UniProt Q9BTU6)
Chain of UniProt Q9BTU6 (Q9BTU6 whole entry, looked up): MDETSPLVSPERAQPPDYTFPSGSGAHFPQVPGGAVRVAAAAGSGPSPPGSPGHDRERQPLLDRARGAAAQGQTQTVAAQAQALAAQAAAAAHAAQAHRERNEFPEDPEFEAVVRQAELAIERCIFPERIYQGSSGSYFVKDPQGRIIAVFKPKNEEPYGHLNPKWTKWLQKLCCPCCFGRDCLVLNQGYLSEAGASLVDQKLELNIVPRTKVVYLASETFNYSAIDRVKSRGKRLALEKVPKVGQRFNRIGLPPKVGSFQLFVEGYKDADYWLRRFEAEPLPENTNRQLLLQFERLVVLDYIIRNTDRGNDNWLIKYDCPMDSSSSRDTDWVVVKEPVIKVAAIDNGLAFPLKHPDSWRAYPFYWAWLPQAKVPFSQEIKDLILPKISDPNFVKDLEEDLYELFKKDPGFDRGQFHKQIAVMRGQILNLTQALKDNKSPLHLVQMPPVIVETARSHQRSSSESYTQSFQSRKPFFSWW
inactive: [1] 0.031 | [2] -0.185 | [3] 0.032 | [4] 0 | [5] 0.043 | [6] -0.004 | [7] -0.009 | [8] 0.001 | [9] 0.015 | [11] -0.127 | [12] -0.042 | [13] 0.004 | [14] 0.037 | [15] -0.011 | [16] 0.076 | [17] 0.002 | [18] 0.056 | [19] 0.031 | [20] -0.006
active: [10] -0.244

POLR1A (UniProt O95602)
Chain of UniProt O95602 (O95602 whole entry, looked up): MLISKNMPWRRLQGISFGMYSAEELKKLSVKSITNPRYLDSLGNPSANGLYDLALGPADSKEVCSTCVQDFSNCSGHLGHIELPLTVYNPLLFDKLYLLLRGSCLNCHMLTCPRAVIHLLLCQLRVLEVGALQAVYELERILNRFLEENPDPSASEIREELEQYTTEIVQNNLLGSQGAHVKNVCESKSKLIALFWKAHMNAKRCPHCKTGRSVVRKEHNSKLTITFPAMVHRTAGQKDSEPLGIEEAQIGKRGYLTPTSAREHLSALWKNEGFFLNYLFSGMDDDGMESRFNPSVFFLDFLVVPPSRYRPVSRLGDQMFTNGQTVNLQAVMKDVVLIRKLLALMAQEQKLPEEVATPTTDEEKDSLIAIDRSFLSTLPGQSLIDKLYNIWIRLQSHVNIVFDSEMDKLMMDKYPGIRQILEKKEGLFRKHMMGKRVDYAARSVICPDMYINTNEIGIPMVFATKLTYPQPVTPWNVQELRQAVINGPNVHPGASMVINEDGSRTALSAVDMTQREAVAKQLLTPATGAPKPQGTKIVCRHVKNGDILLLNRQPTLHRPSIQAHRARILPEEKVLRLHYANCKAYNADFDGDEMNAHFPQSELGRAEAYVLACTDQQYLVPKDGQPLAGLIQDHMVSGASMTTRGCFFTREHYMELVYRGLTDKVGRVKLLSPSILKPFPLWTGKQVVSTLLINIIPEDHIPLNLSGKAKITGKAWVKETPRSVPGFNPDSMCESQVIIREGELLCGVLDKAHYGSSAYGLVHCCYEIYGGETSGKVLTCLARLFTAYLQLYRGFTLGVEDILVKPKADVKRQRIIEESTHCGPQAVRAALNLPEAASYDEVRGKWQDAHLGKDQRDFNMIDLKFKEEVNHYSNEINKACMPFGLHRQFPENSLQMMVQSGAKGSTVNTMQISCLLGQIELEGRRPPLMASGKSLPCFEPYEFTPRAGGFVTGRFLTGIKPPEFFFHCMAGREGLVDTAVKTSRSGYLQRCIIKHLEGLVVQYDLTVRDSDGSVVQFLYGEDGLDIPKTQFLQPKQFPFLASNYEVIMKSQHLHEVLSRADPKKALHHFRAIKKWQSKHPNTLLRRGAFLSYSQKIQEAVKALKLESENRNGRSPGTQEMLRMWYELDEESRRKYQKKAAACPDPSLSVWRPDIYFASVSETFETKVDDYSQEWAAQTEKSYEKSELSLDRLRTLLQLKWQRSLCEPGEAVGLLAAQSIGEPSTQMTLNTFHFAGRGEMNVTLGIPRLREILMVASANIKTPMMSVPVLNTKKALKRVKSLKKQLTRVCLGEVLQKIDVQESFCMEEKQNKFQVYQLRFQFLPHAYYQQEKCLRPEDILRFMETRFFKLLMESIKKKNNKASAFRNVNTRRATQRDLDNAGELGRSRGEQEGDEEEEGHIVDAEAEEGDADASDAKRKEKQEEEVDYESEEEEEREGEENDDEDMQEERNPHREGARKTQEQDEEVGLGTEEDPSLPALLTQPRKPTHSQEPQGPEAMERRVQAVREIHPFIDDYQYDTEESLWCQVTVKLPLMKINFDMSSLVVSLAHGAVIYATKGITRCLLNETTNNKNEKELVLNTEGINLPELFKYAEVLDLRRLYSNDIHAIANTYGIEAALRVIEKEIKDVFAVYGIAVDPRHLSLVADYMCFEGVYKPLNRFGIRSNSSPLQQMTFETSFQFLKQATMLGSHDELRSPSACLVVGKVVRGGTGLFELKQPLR
inactive: [1] 0.076 | [2] -0.017 | [3] -0.116 | [4] 0.125 | [5] 0.111 | [6] -0.03 | [7] -0.145 | [8] 0.08 | [9] 0.141 | [10] -0.151 | [11] -0.11 | [12] 0.004 | [13] -0.051 | [14] 0.046 | [15] 0.046 | [16] -0.003 | [17] -0.16 | [18] -0.057 | [19] 0.019 | [20] 0.069
